Assay results: PubChem BioAssay (Tox21)
Inconclusive results are not listed. Where a call stands in place of a potency, no number is given. The source made the active and inactive calls. Unless noted, calls come from the whole dose curve; as a rule, active = well fitted curve in the direction sought with a large enough effect in the repeat runs; inconclusive = weak or mixed curves; inactive = no such curve, though single readings can be large; an effect the other way counts as inactive or inconclusive.

Key:
[1] = qHTS assay to identify small molecule agonists of the sonic hedgehog signaling (Shh) pathway - cell viability counter screen (AID 1259366); note: nearly all actives have a fitted effect of over 50% in size
How it was run: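 After a 4hr attachment at 37C, NIH/3T3 cells bearing an integrated Gli1-driven luciferase reporter were dosed with compounds. Treatment lasted 24hr, with the final hour including CellTiter-Fluor for a fluorescence viability measurement.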

[2] = qHTS assay to identify small molecule antagonists of the sonic hedgehog signaling (Shh) pathway - cell viability counter screen (AID 1259367); note: nearly all actives have a fitted effect of over 55% in size
How it was run: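 Using CellTiter-Fluor, viability of Gli1-Luc reporter 3T3 cells is read by fluorescence in the wells used for the Shh luciferase assay. Treatment lasts 23 hr with conditioned medium, then reagent 1 hr at 37C.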

[3] = qHTS assay to identify small molecule agonists of the sonic hedgehog signaling (Shh) pathway (AID 1259368; calls by dose curve;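 note: NIH/3T3-derived 3T3Gli1-Luc cells carrying a stable Gli1-driven firefly luciferase reporter; series mostly up to about 92 µM; nearly all actives have a fitted effect of over 15% in size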)
How it was run: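 A Gli1 transcriptional response element controlled firefly luciferase in 3T3Gli1-Luc cells. Compounds and a positive control were added 4 hr after plating, and cells were incubated a further 24 hr at 37 C before luminescence detection.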

[4] = qHTS assay to identify small molecule antagonists of the sonic hedgehog signaling (Shh) pathway (AID 1259369; calls by dose curve; note: nearly all actives have a fitted effect of over 45% in size; note: potency is the fitted concentration of half-maximal effect)
How it was run: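 For antagonist detection, the reporter line received test compounds together with conditioned medium, incubated 24hr at 37 C, 5% CO2, then luminescence was recorded following 30min room-temperature luciferase reagent incubation.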

[5] = qHTS assay to identify small molecule agonists of the androgen receptor (AR) signaling pathway in the presence of an antagonist - cell viability counter screen (AID 1259379);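 note: MDA-kb2 human breast cancer cells carrying an MMTV luciferase reporter; series mostly up to about 92 µM; nearly all actives have a fitted effect of over 25% in size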
How it was run: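 Seed MDA-kb2 at 3,000 cells/well; incubate 5 hr, 37C, 0% CO2. Add nilutamide to 3.0uM final, then pin compounds at 15 concentrations. Incubate 16 hr. Add CellTiter-Fluor at 15 hr, read fluorescence after 1 hr.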

[6] = qHTS assay to identify small molecule antagonists of the estrogen receptor beta (ER-beta) signaling pathway - cell viability counter screen (AID 1259382);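 note: HEK293T cells carrying ER-beta-UAS-bla reporter stimulated with estradiol; series mostly up to about 92 µM; nearly all actives have a fitted effect of over 55% in size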
How it was run: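 In this multiplexed counter screen, cells were seeded at 2,000 per well in medium with 2% charcoal-stripped FBS and incubated 6 hr before compound and 1nM final E2 were added. Sixteen hours later, ATP-based luminescence reported viability.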

[7] = target: Estrogen receptor (Homo sapiens) (UniProt P03372); experiment: qHTS assay to identify small molecule agonists of the estrogen receptor alpha (ER-alpha) signaling pathway in the presence of an antagonist (AID 1259383; calls by dose curve; note: top concentration of the series differs between compounds; nearly all actives have a fitted effect of over 15% in size)
How it was run: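 Stably transfected VM7Luc4E2 reporter cells, kept 5 days in charcoal-stripped serum, received ICI-182,780 at 10.0nM final before compound addition. Following 22hr incubation at 37C and 5% CO2, luciferase signal was read by luminescence.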

[8] = qHTS assay to identify small molecule agonists or antagonists of the thyroid stimulating hormone receptor (TSHR) signaling pathway - wild type cell line counter screen (AID 1259384; calls by dose curve)
How it was run: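 Counter screen in untransfected Hek293: compounds (15-point titration, triplicate) plus phosphodiesterase inhibitor Ro20-1724 added after 18 h plating; 30 min RT. Intracellular cAMP via competitive d2/cryptate immunoassay, 1 h incubation.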

[9] = target: Thyrotropin receptor (Homo sapiens) (UniProt P16473); experiment: qHTS assay to identify small molecule antagonists of the thyroid stimulating hormone receptor (TSHR) signaling pathway (AID 1259385; calls by dose curve; note: nearly all actives have a fitted effect of over 20% in size)
How it was run: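 Antagonist mode: compound-treated TSHR-expressing HEK293 cells were stimulated with 1.5 ng/mL TSH (final) in presence of Ro20-1724 for 30 min at RT. HTRF cAMP detection after 1 h; each compound tested at 15 concentrations, triplicate.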

[10] = qHTS assay to identify small molecule agonists of the estrogen receptor alpha (ER-alpha) signaling pathway in the presence of an antagonist - cell viability counter screen (AID 1259386);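 note: series mostly up to about 92 µM; cells exposed to compounds for 22 h at 37 °C before the viability read; nearly all actives have a fitted effect of over 30% in size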
How it was run: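 Viability counter screen using VM7Luc4E2 (full-length ER-alpha, four ERE-luciferase). The cells were treated with compounds alongside ICI-182,780 10.0nM for 22hr, and live-cell protease fluorescence was quantified with CellTiter-Fluor.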

[11] = target: Progesterone receptor (Homo sapiens) (UniProt P06401); experiment: qHTS assay to identify small molecule agonists of the progesterone receptor (PR) signaling pathway (AID 1346784; calls by dose curve; note: nearly all actives have a fitted effect of over 30% in size; note: potency is the fitted concentration of half-maximal effect)
How it was run: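 Using charcoal-stripped serum (2%) to limit endogenous steroids, PR-UAS-bla HEK 293T cells received compounds for 16 hr at 37C after 6 hr plating; beta-lactamase FRET fluorescence was recorded following 2 hr substrate loading at room temperature.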

[12] = qHTS assay to identify small molecule antagonists of the progesterone receptor (PR) signaling pathway - cell viability counter screen (AID 1346798); note: series mostly up to about 92 µM; nearly all actives have a fitted effect of over 50% in size
How it was run: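 ATP content as viability readout: CellTiter-Glo luminescence, 30 min room temperature, in PR-UAS-bla HEK293T cells after 16 hr compound/R5020 treatment at 37C and 5% CO2.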

[13] = qHTS assay to identify small molecule antagonists of the TGF-beta/Smad signaling pathway - cell viability counter screen (AID 1346824); note: nearly all actives have a fitted effect of over 50% in size
How it was run: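 Cytotoxicity counter-screen run in the same wells as the beta-lactamase Smad reporter read: CellTiter-Glo luminescence after 30 min at room temperature. HEK 293T SBE-bla cells had 5 hr compound exposure at 37 C with TGF-beta1 (0.25 ng/mL stock).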

[14] = qHTS assay to identify small molecule agonists of the TGF-beta/Smad signaling pathway - cell viability counter screen (AID 1346829); note: top concentration of the series differs between compounds; nearly all actives have a fitted effect of over 45% in size
How it was run: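 Compound-treated SBE-bla HEK 293T cells (5 hr, 37 C) were assessed for viability with CellTiter-Glo in parallel with the reporter read.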

[15] = target: Androgen receptor (Homo sapiens) (UniProt P10275); experiment: qHTS assay to identify small molecule agonists of the androgen receptor (AR) signaling pathway in the presence of an antagonist (AID 1259381; calls by dose curve; note: nearly all actives have a fitted effect of over 15% in size)
How it was run: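 Test compounds at 15 concentrations were incubated for 16hr with MDA-kb2 reporter cells in presence of 3.0uM nilutamide (final). Signal: ONE-Glo luciferase luminescence.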

[16] = target: Progesterone receptor (Homo sapiens) (UniProt P06401); experiment: qHTS assay to identify small molecule antagonists of the progesterone receptor (PR) signaling pathway (AID 1346795; active = well fitted inhibition curve with a large enough effect in the signal ratio in the repeat runs, not every such curve was filed as active; the % refers to the signal ratio; note: potency is the fitted concentration of half-maximal effect)
How it was run: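 Inhibition of R5020-induced (1 nM final) beta-lactamase reporter signal in PR-UAS-bla HEK293T cells was scored by FRET fluorescence after overnight (16 hr) compound treatment.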

[17] = qHTS assay to identify small molecule agonists of the progesterone receptor (PR) signaling pathway - cell viability counter screen (AID 1346799; calls by dose curve; note: nearly all actives have a fitted effect of over 45% in size)
How it was run: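 Cytotoxicity in PR-bla HEK293T cells: 16 h compound, 37C; CellTiter-Glo added post-FRET read; luminescence after 30 min RT.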

[18] = target: Estrogen receptor beta (Homo sapiens) (UniProt Q92731); experiment: qHTS assay to identify small molecule agonists of the estrogen receptor beta (ER-beta) signaling pathway (AID 1259377; active = well fitted activation curve with a large enough effect in the signal ratio in the repeat runs, not every such curve was filed as active; the % refers to the signal ratio)
How it was run: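 In HEK293T cells bearing a UAS-beta-lactamase reporter under ER-beta control, DMSO-delivered compounds were incubated for 16 hr at 37C. Activity was detected as fluorescence 2 hours after LiveBLAzer B/G FRET substrate addition.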

[19] = target: Estrogen receptor beta (Homo sapiens) (UniProt Q92731); experiment: qHTS assay to identify small molecule antagonists of the estrogen receptor beta (ER-beta) signaling pathway (AID 1259378; active = well fitted inhibition curve with a large enough effect in the signal ratio in the repeat runs, not every such curve was filed as active; the % refers to the signal ratio)
How it was run: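 Antagonist mode: compounds added to beta-lactamase reporter HEK293T ER-beta-UAS cells stimulated with E2 (1nM final), 16 hr at 37C. LiveBLAzer B/G FRET substrate, 2 hours room temperature, fluorescence read-out.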

[20] = qHTS assay to identify small molecule agonists of the estrogen receptor beta (ER-beta) signaling pathway - cell viability counter screen (AID 1259380); note: nearly all actives have a fitted effect of over 30% in size
How it was run: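 CellTiter-Glo read, 30 min RT, same wells as bla assay; cells ER-beta-UAS-bla HEK293T; 16 hr compound, 37C; medium 2% charcoal-stripped FBS.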

Estrogen receptor beta (Homo sapiens), sequence (Q92731 whole entry, looked up): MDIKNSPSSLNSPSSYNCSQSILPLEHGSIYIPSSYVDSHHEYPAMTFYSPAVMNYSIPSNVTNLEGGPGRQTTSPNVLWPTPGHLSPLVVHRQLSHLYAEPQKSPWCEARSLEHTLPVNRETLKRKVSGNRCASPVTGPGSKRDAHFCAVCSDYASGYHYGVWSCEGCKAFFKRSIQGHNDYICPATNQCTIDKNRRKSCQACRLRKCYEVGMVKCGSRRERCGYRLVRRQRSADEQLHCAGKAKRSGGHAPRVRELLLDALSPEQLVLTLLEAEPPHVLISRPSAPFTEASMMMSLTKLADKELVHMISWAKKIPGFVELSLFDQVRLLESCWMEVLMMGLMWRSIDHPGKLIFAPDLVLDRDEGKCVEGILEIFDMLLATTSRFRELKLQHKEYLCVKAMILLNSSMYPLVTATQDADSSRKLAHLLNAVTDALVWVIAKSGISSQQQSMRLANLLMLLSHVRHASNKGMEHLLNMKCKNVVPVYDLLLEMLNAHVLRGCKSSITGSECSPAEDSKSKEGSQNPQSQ
Estrogen receptor (Homo sapiens), sequence (P03372 whole entry, looked up): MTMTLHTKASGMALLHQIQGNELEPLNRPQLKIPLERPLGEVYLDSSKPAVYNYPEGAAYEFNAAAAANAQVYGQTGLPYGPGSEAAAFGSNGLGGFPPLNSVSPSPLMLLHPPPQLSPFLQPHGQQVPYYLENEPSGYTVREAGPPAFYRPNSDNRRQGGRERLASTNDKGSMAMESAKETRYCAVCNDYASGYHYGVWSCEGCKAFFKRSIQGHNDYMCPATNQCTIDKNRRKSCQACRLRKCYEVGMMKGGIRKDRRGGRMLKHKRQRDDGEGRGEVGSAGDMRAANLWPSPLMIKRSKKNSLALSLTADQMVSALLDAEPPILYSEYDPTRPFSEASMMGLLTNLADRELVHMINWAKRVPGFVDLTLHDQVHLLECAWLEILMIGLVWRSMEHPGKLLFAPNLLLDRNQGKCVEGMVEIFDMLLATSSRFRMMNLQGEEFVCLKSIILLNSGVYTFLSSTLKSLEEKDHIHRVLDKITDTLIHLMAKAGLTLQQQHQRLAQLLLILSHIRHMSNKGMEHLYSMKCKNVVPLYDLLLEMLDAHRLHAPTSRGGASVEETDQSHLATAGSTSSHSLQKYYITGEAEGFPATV
Progesterone receptor (Homo sapiens), sequence (P06401 whole entry, looked up): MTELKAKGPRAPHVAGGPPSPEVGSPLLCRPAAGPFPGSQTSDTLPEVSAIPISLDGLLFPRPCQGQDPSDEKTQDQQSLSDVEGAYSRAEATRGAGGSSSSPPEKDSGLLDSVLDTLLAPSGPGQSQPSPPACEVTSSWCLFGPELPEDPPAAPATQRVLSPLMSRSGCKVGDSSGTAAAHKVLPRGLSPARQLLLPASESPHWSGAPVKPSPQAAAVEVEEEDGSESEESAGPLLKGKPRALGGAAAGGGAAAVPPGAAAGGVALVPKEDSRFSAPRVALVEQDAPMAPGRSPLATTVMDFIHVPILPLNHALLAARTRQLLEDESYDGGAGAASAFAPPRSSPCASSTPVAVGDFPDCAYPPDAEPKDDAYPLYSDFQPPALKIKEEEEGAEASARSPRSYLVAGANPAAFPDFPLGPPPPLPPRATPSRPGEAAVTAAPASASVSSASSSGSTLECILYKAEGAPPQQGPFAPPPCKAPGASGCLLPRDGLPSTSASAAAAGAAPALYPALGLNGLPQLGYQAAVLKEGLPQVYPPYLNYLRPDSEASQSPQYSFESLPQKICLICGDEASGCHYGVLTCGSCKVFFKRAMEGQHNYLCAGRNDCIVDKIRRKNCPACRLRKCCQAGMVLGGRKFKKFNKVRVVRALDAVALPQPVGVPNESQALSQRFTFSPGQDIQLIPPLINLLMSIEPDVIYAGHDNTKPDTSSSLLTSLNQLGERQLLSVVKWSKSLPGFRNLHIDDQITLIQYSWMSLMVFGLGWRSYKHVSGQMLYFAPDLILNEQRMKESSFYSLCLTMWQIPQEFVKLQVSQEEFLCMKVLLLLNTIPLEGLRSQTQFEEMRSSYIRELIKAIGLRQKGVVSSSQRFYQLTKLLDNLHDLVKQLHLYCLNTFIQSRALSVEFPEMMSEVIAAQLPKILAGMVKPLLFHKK
Thyrotropin receptor (Homo sapiens), sequence (P16473 whole entry, looked up): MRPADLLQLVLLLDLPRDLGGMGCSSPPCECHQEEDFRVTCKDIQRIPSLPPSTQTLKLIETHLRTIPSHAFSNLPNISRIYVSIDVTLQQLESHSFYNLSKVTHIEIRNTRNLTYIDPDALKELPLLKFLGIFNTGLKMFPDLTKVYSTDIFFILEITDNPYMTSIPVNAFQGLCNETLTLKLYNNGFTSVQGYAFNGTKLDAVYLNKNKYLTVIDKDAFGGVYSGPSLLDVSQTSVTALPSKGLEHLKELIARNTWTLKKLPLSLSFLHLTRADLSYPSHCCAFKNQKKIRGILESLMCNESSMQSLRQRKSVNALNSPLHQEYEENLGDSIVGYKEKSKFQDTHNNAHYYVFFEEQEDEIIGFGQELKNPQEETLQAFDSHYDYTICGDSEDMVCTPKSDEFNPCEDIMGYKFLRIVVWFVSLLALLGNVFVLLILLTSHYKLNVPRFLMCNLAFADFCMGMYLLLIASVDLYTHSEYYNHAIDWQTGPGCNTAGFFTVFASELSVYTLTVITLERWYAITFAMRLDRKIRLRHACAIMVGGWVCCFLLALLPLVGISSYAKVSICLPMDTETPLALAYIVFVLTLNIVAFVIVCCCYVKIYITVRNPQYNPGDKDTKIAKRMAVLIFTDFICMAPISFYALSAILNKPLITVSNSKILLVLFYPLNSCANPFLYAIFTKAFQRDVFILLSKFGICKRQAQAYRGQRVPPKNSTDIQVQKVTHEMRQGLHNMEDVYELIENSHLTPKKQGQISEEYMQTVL
Androgen receptor (Homo sapiens), sequence (P10275 whole entry, looked up): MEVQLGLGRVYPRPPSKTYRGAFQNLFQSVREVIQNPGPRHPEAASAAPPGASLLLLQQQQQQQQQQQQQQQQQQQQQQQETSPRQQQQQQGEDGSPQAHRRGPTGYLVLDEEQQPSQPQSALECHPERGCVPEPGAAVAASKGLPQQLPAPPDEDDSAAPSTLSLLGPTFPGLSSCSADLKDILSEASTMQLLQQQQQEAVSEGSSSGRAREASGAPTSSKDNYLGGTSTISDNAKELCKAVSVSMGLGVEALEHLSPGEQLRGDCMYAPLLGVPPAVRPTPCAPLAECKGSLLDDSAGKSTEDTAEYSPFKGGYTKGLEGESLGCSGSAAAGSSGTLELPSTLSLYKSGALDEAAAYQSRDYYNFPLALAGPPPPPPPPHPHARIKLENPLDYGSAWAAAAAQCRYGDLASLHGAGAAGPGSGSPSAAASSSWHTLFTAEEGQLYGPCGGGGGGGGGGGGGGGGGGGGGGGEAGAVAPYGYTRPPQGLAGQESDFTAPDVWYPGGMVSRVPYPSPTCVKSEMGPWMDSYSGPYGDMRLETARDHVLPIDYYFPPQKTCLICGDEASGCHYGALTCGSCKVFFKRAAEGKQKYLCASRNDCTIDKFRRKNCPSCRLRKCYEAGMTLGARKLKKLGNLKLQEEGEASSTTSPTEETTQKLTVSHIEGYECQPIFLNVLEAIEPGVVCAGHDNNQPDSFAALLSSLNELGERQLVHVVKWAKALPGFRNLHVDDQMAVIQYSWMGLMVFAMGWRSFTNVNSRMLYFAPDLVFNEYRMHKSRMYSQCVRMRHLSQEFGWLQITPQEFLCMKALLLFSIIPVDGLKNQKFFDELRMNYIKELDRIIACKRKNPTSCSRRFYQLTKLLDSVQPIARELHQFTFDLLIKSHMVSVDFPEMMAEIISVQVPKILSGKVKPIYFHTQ

SMILES	Potency [1]	Potency [2]	outcome [3]	Potency [4]	Potency [5]	outcome [6]	outcome [7]	outcome [8]	outcome [9]	Potency [10]	Potency [11]	Potency [12]	outcome [13]	outcome [14]	outcome [15]	Potency [16]	Potency [17]	Potency [18]	outcome [19]	outcome [20]
CCN(CCO)c1cccc(C)c1	inactive	inactive	inactive	inactive	inactive	inactive	inactive	inactive	inactive	inactive	inactive	inactive	inactive	inactive	–	–	–	–	–	–
COc1cccc2sc(N)nc12	inactive	inactive	inactive	24.5 µM (active)	inactive	inactive	inactive	inactive	inactive	inactive	43.5 µM (active)	–	inactive	inactive	inactive	inactive	inactive	–	–	–
Cn1c(=O)c2c(ncn2CC2OCCO2)n(C)c1=O	inactive	inactive	inactive	–	–	inactive	–	–	–	inactive	inactive	inactive	inactive	inactive	inactive	inactive	inactive	inactive	inactive	inactive
CCCCCCCC/C=C\CCCCCCCC(=O)OC[C@@H](O)[C@H]1OC[C@H](O)[C@H]1O	inactive	inactive	inactive	–	–	inactive	inactive	inactive	inactive	inactive	inactive	inactive	inactive	inactive	–	inactive	inactive	inactive	inactive	inactive
c1ccccc1	inactive	inactive	inactive	inactive	inactive	inactive	–	inactive	inactive	inactive	–	inactive	inactive	inactive	–	inactive	inactive	–	–	–
C=C[Si](C)(C)O[Si](C)(C)C=C	inactive	inactive	inactive	inactive	–	inactive	inactive	inactive	inactive	–	inactive	inactive	inactive	inactive	–	inactive	–	–	–	inactive
O=c1cc(O)c(Cl)c[nH]1	inactive	inactive	inactive	–	inactive	inactive	–	inactive	inactive	inactive	–	inactive	inactive	inactive	–	–	inactive	inactive	inactive	inactive
Oc1ccccc1Cc1ccccc1O	inactive	inactive	inactive	30.6 µM (active)	inactive	–	inactive	inactive	inactive	–	–	–	inactive	inactive	–	27.3 µM (active)	–	–	–	–
Cc1nc([N+](=O)[O-])cn1-c1ccc([N+](=O)[O-])cc1	inactive	inactive	inactive	inactive	inactive	inactive	inactive	inactive	inactive	–	inactive	inactive	inactive	inactive	–	inactive	inactive	–	–	–
